# Data from ChEMBL document CHEMBL3988442, “University of Dundee, Small-Polar-MMV Screening Library” (2021).
# Screen size: about 48,000 compounds; about 13,000 (27%) showed an effect of 50% or more. The list shows a part of the results.
# System: Wolbachia pipientis
# Experiment: Anti-Wolbachia Cell-Based Screen
# Format: functional
# Set-up: scale not given: in the data most compounds retested in dose-response had high values
# Conditions: 5 µM
row,Compound,Percent Effect [%]
1,CCc1nc(CN2CCCC(NCc3nc(C)c(C)o3)C2)no1 (stereo not drawn),135.7
2,Cc1cc(C)c2cc(CNCCCN3CCOCC3)c(=O)[nH]c2c1,97.61
3,CN1CCO[C@@H]2CN(S(=O)(=O)c3ccc(F)cc3)CC[C@@H]2C1.O=C(O)C(F)(F)F,-6.683
4,CC(=O)c1c(C)nn(CC(=O)N2Cc3cnc(C(C)(C)C)nc3C2)c1C,-8.133
5,Cc1cnc(C(=O)N2CCCC(n3ccnc3C)C2)cn1 (stereo not drawn),4.379
6,O[C@H]1[C@H](NCCc2cnccn2)c2ccccc2C12CCNCC2,1.46
7,Cc1cscc1C(=O)Nc1cc(CSCCO)ccn1,-31.68
8,CCC(=O)N1CCCC(C(=O)N2CCN(c3cnn(C)c(=O)c3)CC2)C1 (stereo not drawn),6.032
9,CCNC(=O)NC1CCN(c2ccc(S(=O)(=O)CC)cc2)CC1,-0.338
10,Cc1ncsc1CNc1cc(N2CCCC2CO)ncn1 (stereo not drawn),92.3
11,COc1ccc(-c2nc3c([nH]2)CCNC3C(=O)O)c2ccccc12 (stereo not drawn),-1.412
12,CC(=O)NC1CCCN(C(=O)c2ccc(Br)cc2O)C1 (stereo not drawn),-3.443
13,CCN1CCC2(CC1)CN(C(=O)c1cccnc1)c1ccc(Cl)cc12.O=C(O)C(F)(F)F.O=C(O)C(F)(F)F,116.9
14,COCCNc1nc(C)nc2c1CCN(C[C@H]1CC[C@@H](N)CC1)CC2,85.9
15,Cc1ccc(C(=O)N2CCC3(CCN3c3ncccn3)C2)cn1.O=C(O)C(F)(F)F (stereo not drawn),98.39
16,Cc1cc(=O)n(C)cc1NC(=O)CC1CCC1,-11.35
17,CCC(C)c1ccc(NC(=O)C2CCN(C(=O)N(C)C)CC2)cc1 (stereo not drawn),-1.822

row,Compound,Percent Effect [%]
1,Cc1ccc(CN(C)C(=O)Cn2nc(-c3ccc(F)cc3)oc2=O)cc1,-26.69
2,CC(NCc1cccc(S(=O)(=O)N(C)C)c1)c1cccnc1 (stereo not drawn),-5.764
3,Cc1csc2c(N3CCC(NCCCc4cnn(C)c4)CC3)ncnc12,-7.863
4,COCCN(Cc1cccc(OCCO)c1)Cc1ccccc1F,0.9238
5,OCCN1CCN(Cc2cc(Cl)cc3cccnc23)CC1,0.645
6,CO[C@@H]1CCN(Cc2c(C)noc2C)[C@@H]2CN(Cc3cccnc3)C[C@@H]21.O=C(O)C(F)(F)F.O=C(O)C(F)(F)F.O=C(O)C(F)(F)F,82.84
7,O=C(c1cn2cc(Cl)cnc2n1)N1CCOCC(O)(CN2CCCC2)C1 (stereo not drawn),-2.711
8,CN(C)C(=O)Cc1ccccc1NCc1noc(-c2ccccc2)n1,11.76
9,Cc1noc(C)c1CNC(=O)NCCOc1ccc(F)cc1F,-6.419
10,CNc1cc(C(=O)N2CCCCC2CCn2ccnc2C)ccn1 (stereo not drawn),14.21
11,COCC1CN(Cc2cc(C)on2)Cc2cnn(C)c21.O=C(O)C(F)(F)F.O=C(O)C(F)(F)F (stereo not drawn),-1.756
12,O=S1(=O)c2ccccc2C(O)CN1CCO (stereo not drawn),120.8
13,Cc1ccc(CN2CCC3(CC2)CC(CC(=O)NC(C)C)CO3)s1.O=C(O)C(F)(F)F (stereo not drawn),100.2
14,CO[C@@H]1CCN(C2CCOCC2)C[C@@H]1Cc1ccccc1.O=C(O)C(F)(F)F,-11.13
15,c1ccc(-n2ncc(CNCC3CCCN3c3cccnn3)n2)cc1 (stereo not drawn),8.726
16,CNC(=O)c1ccc(N(C)C2CCC2)nn1,-0.7532
